Source: PubChem BioAssay
Hits are enriched below; roughly 1.6% of the tested compounds scored in any of these assays.
F-actin modifier: modifiers of F-actin cytoskeleton organization, primary screen, imaging, HUVEC, phalloidin staining, high-content imaging; 91,000 tested, 0.18% active; inhibition, % at 2 µM; HUVEC TNFa F-actin phalloidin imaging; AID 836, 2007;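 active = inhibition above the batch mean plus 3 SD and confirmed as a hit by visual image inspection, cut at about 30% in these data, passing the limit was not always enough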
TNFa cytotox: cytotoxicity in TNFa-stimulated HUVEC, primary screen, cytotoxicity control for VCAM1 expression modulator project, imaging, Hoechst nuclei count. HUVEC TNFalpha-stimulated, Hoechst cell count. cell count reduction, % at 2 µM. 93,000 tested, 0.17% active. AID 848, 2007;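 active = cell count reduction exceeding the screen mean by over 5 SD, scaled to untreated wells per plate, cut at about 78% in these data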;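 note: cells counted after 24 h of TNF alpha exposure following the 1 h pretreatment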
VCAM1 TNFa inh: inhibitors of TNFa-induced VCAM1 expression, primary screen, imaging, HUVEC, TNFa stimulus, immunofluorescence; HUVEC TNFa-induced VCAM-1 immunofluorescence, high-content imaging; inhibition, % at 2 µM; 95,000 tested, 0.48% active;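 active = inhibition above the batch mean plus 3 SD, with images confirmed as a hit by eye, cut at about 37% in these data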
IL1B NFkB inh: inhibitors of IL-1B driven NFkB p65 nuclear import, primary screen, imaging, HUVEC, IL-1B stimulus, high-content imaging; HUVEC IL-1B NFkB p65 nuclear translocation imaging; inhibition, % at 2 µM; 94,000 tested, 0.43% active; AID 796, 2007;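 active = inhibition above about 30% together with a positive call from visual inspection of the well image, limit read from the data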;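 note: nuclear over cytoplasmic p65 intensity ratio measured by imaging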
NFkB transloc pot: enhancers of NFkB p65 translocation in HUVEC – imaging, IL-1B stimulus, high-content imaging, primary screen | HUVEC IL-1B NFkB p65 nuclear translocation imaging | activation, % at 2 µM | 94,000 tested, 0.3% active;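 active = activation above 40%, about the mean plus 3 SD, also judged a hit on visual image review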;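 note: percent activation is computed from the nuclear over cytoplasmic p65 intensity ratio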
IL1B cytotox: cytotoxicity in IL-1B stimulated HUVEC, primary screen, cytotoxicity control for IL-1B NFkB translocation project, imaging, Hoechst nuclear count, IL-1B stimulus | HUVEC cell count loss | cell count reduction, % at 2 µM | 94,000 tested, 0.41% active;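 active = cell count reduction more than 3 SD above the screen-wide mean, cut at about 70% in these data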
Large screens that a line does not name were inactive.

C=CCn1c(SCc2c(C(=O)OC)sc(N)c2C(=O)OC)nnc1-c1ccc(Br)cc1	none
Cc1nn(Cc2ccccc2Cl)c(C)c1C(=O)N1CCN(c2ccccc2)CC1	none
CON1C(=O)C(=O)N(OC)C2CCCCC21 (stereo not drawn)	none
COc1cc2[nH]cc(C(=O)NCCc3ccccc3)c(=O)c2cc1OC	VCAM1 TNFa inh 92
O=C(OCn1ncc(Cl)c(Cl)c1=O)c1ccc(F)cc1	IL1B NFkB inh 93
O=C(CSc1nnc(-c2ccc(OC(F)F)cc2)o1)NCc1cccs1	none (no result: IL1B NFkB inh, NFkB transloc pot, IL1B cytotox)
CN(C1CCCCC1)S(=O)(=O)c1ccc(-n2cnnn2)cc1	NFkB transloc pot 50
Cc1cc(CSc2ccccc2)ccc1NC(=O)c1ccc(Cl)c([N+](=O)[O-])c1	none
CCOCC(=O)Nc1c(C(=O)OCC)oc2ccccc12	none
Cc1cccc(C)c1OCC(=O)Nc1oc(-c2ccccc2)c(-c2ccccc2)c1C#N	IL1B NFkB inh 49
CC(C)CCNC(=O)C(c1cccs1)N(CC1CCCO1)C(=O)Cn1nnc2ccccc21 (stereo not drawn)	IL1B NFkB inh 99, IL1B cytotox 91 (no result: F-actin modifier, TNFa cytotox, VCAM1 TNFa inh)
O=C(/C(=C/c1ccc(Cl)cc1)c1nc2ccccc2[nH]1)c1cccs1	VCAM1 TNFa inh 52.4
N#CCCSc1ncnc2c1oc1ccccc12	none
Cc1ccnc(N/C=C(/NC(=O)c2ccccc2)C(=O)N/N=C\c2ccc(F)cc2)n1	IL1B NFkB inh 56, IL1B cytotox 78
CC(C)NC1CS(=O)(=O)CC1O (stereo not drawn)	F-actin modifier inconclusive, TNFa cytotox 100.0, VCAM1 TNFa inh inconclusive
O=C(OCn1ncc(Cl)c(Cl)c1=O)c1ccccc1Cl	IL1B NFkB inh 90
COc1cc(-n2cnnn2)ccc1S(=O)(=O)N1CCOCC1	none
O=C(Cn1nnc2ccccc21)N/N=C\C=C\c1ccccc1	IL1B cytotox 87.9
O=S(=O)(c1ccc(Cl)cc1)N1c2ccccc2Oc2nc3ccccc3nc21	IL1B NFkB inh 97.3, IL1B cytotox 86.3
CC(=O)N1CCc2cc(S(=O)(=O)CCC(=O)N3CCN(C(=O)c4ccco4)CC3)ccc21	IL1B cytotox 86
Cc1cc(/C=C2\SC(=Nc3ccc(F)cc3)NC2=O)c(C)n1-c1ccc(S(N)(=O)=O)cc1	F-actin modifier 31
COc1ccc2nc(NC(=O)C(NS(=O)(=O)c3cccc4nsnc34)C(C)C)sc2c1 (stereo not drawn)	TNFa cytotox 86
CCOc1ccccc1CNn1nnnc1N	none
COC(=O)c1cnc(SC)nc1C	none
Cc1ccc(C(=O)O/N=C2\CCCc3ccccc32)cc1	none
CCCc1nnc(NC(=O)c2ccncc2)s1	none
O=C(/C=C/N1CCOCC1)c1coc2ccccc12	none
CCOC(=O)c1cccc(NC(=O)CSc2nnc(-c3ccoc3C)n2CCOC)c1	TNFa cytotox 91
COc1ccccc1N(C)S(=O)(=O)c1ccc(C(=O)NCC(C)C)cc1	VCAM1 TNFa inh 74.5
CCC(NS(=O)(=O)c1ccc(C)cc1)C(=O)Nc1ccc(NC(C)=O)cc1 (stereo not drawn)	none
CC(C)C(OC(=O)c1nsc(Cl)c1Cl)C(=O)NCc1ccc2c(c1)OCO2 (stereo not drawn)	IL1B cytotox 85.7 (no result: TNFa cytotox)
CC(=O)C(=Nc1ccc(Cl)cc1Cl)NNc1cccc(Cl)c1	none (no result: F-actin modifier)
CCOC(=O)N1CCN(c2nc(C)c3c(n2)CC(C)CC3=O)CC1 (stereo not drawn)	NFkB transloc pot 40
Cc1nonc1NC(=O)CSc1nc(C2CCCCC2)nc2ccccc12	F-actin modifier 82.7
CCOC(=O)c1oc2ccc(CNC(C)(C)C)c(Cl)c2c1C	none
O=C(CN1CCCN(S(=O)(=O)c2ccc(Br)cc2)CC1)Nc1ccc2cn[nH]c2c1	none
Cc1nc([N+](=O)[O-])c(Br)n1CC(=O)c1ccc(Br)cc1	VCAM1 TNFa inh 40 (no result: IL1B NFkB inh, NFkB transloc pot, IL1B cytotox)
COC(=O)c1ccc(Oc2nc(C)cc(Oc3ccccc3)n2)cc1	IL1B cytotox 90
